# TEAD-YAP inh: TEAD-YAP interaction inhibition, primary screen, TEAD-YAP interaction inhibitor project, luminescence, HEK-TIYL cells; hit rate 1.4% among 640,000; AID 1259422, 2018; TEAD-Gal4/YAP UAS-luciferase luminescence; inhibition, % at 9.12 µM; in the data active = inhibition above about 32%
# FBW7 act: FBW7 E3 ligase activators, primary screen, biochemical, AlphaScreen, human | F-box/WD repeat-containing protein 7 (Homo sapiens), Q969H0 | AlphaScreen FBW7–phospho-cyclin E peptide binding, activator screen | normalized activity (activation), % at 26.1 µM | hit rate 0.13% among 650,000; in the data active = normalized activity above about 1.9%;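 also: purified mutant Fbw7 with reduced substrate affinity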
# GPR151 ag: activators of human GPR151, primary screen, cell-based, PathHunter beta-arrestin, luminescence. hit rate 1% among 650,000. activation, % at 11.2 µM. PathHunter beta-arrestin GPR151 cells. G-protein coupled receptor 151 (Homo sapiens), Q8TDV0; in the data active = activation above about 4.9%
# Target sequence (Q8TDV0 whole entry, looked up): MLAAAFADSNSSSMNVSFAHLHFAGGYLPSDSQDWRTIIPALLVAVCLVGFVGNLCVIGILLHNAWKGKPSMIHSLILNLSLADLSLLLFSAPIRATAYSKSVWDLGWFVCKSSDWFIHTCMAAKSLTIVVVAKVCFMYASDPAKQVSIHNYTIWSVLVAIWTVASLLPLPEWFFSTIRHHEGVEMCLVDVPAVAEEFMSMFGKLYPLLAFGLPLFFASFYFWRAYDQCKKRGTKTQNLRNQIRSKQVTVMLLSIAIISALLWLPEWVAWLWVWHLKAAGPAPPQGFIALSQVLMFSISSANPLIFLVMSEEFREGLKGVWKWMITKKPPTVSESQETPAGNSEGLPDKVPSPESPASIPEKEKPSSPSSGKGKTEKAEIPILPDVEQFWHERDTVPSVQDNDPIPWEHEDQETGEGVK
# MITF inh: MITF inhibitors, primary screen, biochemical, AlphaScreen, human | inhibition, % at 2.6 µM | hit rate 0.91% among 650,000 | AlphaScreen MITF homodimerization, bead proximity signal; in the data active = inhibition above about 50%
# GPR151 confirm: GPR151 activators, triplicate retest, confirmation, cell-based, PathHunter beta-arrestin, luminescence. shares compounds with GPR151 ag. GPR151 PathHunter beta-arrestin cells, 90 min; % of EA-reagent control over plate median. 6,700 tested, under 10 active. activation, % at 11.2 µM;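 active = mean percent activation across replicates above the confirmation screen cutoff of 4.91%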
# GPR119 ag: GPR119 activators in beta-arrestin cells, counter-screen for GPR151 activator project, cell-based, PathHunter beta-arrestin, luminescence, triplicate; shares compounds with GPR151 ag; 90 min; 0 = compound-well median, 100 = enzyme-acceptor control; activation, % at 11.2 µM; hit rate 0.3% among 6,700;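 active = mean percent activation in the counterscreen above 29.09%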;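 also: counterscreen on off-target GPR119 to flag nonselective hits from the GPR151 activator screen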
# Numbers stand for hits; – = inactive; · = not tested or not shown; ! = a repeat was not active. Most compounds without a hit are left out; they make up all but 3.5% or so of the library.
SMILES,TEAD-YAP inh,FBW7 act,GPR151 ag,MITF inh,GPR151 confirm,GPR119 ag
COc1cc(C2c3c(oc4ccc(F)cc4c3=O)C(=O)N2c2nccs2)ccc1O (stereo not drawn),–,–,6.2,–,–,–
N#Cc1ccc(C(=O)Nc2ccccc2N2CCCC2)c(F)c1,–,–,13.8,–,–,–
Nc1nc2ncc(CNc3ccc(C(=O)N[C@@H](CCC(=O)O)C(=O)O)cc3)nc2c(=O)[nH]1,·,–,5.6,–,–,–
O=C(CCN1c2ccccc2Sc2ccccc21)N1CCOCC1,–,–,5.8,–,–,–
CCCCNC(=O)CSc1nnc(NC(C)=O)s1,–,–,6.4,–,–,–
COc1ccc(N=Cc2c(O)[nH]c(=S)[nH]c2=O)cc1OC,–,–,7.2,–,–,–
CSc1nc2sccn2c(=O)c1C(=O)NCc1ccccc1Oc1ccccc1,–,–,17.3,–,–,–
Cc1cc(C(=O)N(CCn2cccn2)c2nc3c(F)cccc3s2)on1,–,–,–,–,·,·
Cc1nc2ccccn2c(=O)c1CCN1CCC(C(=O)c2ccc(F)cc2)CC1,–,–,9.9!,–,–,–
CCOc1ccccc1NC(=O)Cc1ccc(OC)cc1,–,–,–,–,·,·
O=C(Nc1ccc2c(c1)Nc1ccccc1CC2)c1ccccc1,–,–,–,–,·,·
O=C(Nc1ccc(Cl)c(C(F)(F)F)c1)c1ccc2c(=O)n(Cc3cccc(Br)c3)c(=S)[nH]c2c1,–,–,6.2,–,–,–
O=C(CN1CCCC1)Nc1ccc(OC(F)(F)Cl)cc1,–,–,–,–,·,·
Cc1sc(NC(=O)c2ccccc2F)c(C(N)=O)c1C,–,–,–,–,·,·
CCCNC(=O)CCCOc1ccc(Cl)cc1Cl,–,–,13.2,–,–,–
C/C(=N/NC(=O)c1cccc(Cl)c1)c1ccc([N+](=O)[O-])o1,–,–,5.7,–,–,–
COc1ccc(Cl)cc1C(=O)NC1C2CC3CC(C2)CC1C3 (stereo not drawn),–,–,5.0,–,–,–
CCc1nnc(NC(=O)CSc2nnc(-c3ccccn3)n2Cc2ccccc2)s1,–,–,–,–,·,·
CCCCC[C@H](O)/C=C/C1=C(CCCCCCC(=O)O)C(=O)CC1,–,–,5.6!,–,–,–
COc1ccc(C(=O)Nn2c(C)nc3ccccc3c2=O)cc1,–,–,–,–,·,·
O=C(/C=C/c1ccco1)NC(=S)Nc1ccccc1,–,–,–,–,·,·
Nc1ccc(O)c(-c2nc3cc(N)ccc3o2)c1,–,–,–,–,·,·
CCOc1ccccc1N/C=C/C(=O)c1ccc(OC)c(OC)c1,–,–,–,–,·,·
CCN(CC)C(=O)C1CCCN(c2nc(Nc3cc(OC)c(OC)c(OC)c3)nc(N(CC)CC)n2)C1 (stereo not drawn),–,–,14,–,–,–
O=C(CN1CCN(C(c2ccccc2)c2ccccc2)CC1)NC(=O)NCc1ccccc1,–,–,–,–,·,·
SMILES,TEAD-YAP inh,FBW7 act,GPR151 ag,MITF inh,GPR151 confirm,GPR119 ag
CC(=O)NC1=NC(=O)/C(=C/c2ccc(-c3ccc(C)c(Cl)c3)o2)S1,–,–,5.3,–,–,–
COc1ccccc1CNC(=O)c1nnn(Cc2ccccc2)c1N,–,–,14,–,–,–
O=C(Nc1ccccc1)c1ccccc1OCC(O)Cn1c2ccccc2c2ccccc21 (stereo not drawn),–,–,13,–,–,–
COc1ccc(N2C(=O)CC(Sc3ccccc3C(=O)O)C2=O)cc1 (stereo not drawn),–,–,–,–,·,·
O=S(=O)(c1ccccc1)N1CCN(Cc2ccccc2)CC1,–,–,–,–,·,·
CC1CCCCN1C(=O)CCc1nc(-c2ccc(Cl)cc2)no1 (stereo not drawn),–,–,6.7,–,–,–
